Results filed as inconclusive are left out. The source made the active and inactive calls.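 The calls were made as follows, unless noted: active = GFP signal, as percent of the solvent control, above the screen mean plus 3 SD, about 149; inconclusive = no reading because the compound's own fluorescence upset strain identification; inactive = the rest.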

Test [1] is described as follows: rapamycin-like changes in RPL19A-GFP expression – cell-based, S. cerevisiae, multiplex flow cytometry, primary screen (AID 1862; in the data active = percent of DMSO control GFP below about 86%;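 also: lower values mimic rapamycin by blocking the RPL19A rise seen in DMSO cells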). Conditions: S. cerevisiae RPL19A-GFP strain, flow cytometry fluorescence, 3 h; at 10 µM; stronger effect = lower value.
A short description of test [2]: TOR pathway GLN3 branch reporter MEP2-GFP changes – S. cerevisiae, multiplex flow cytometry, primary screen (AID 1867;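 active = GFP response, as percent of the DMSO control, above the screen-wide mean plus 3 SD, about 139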;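 also: median GFP channel fluorescence of barcode-gated MEP2-GFP cells measured by flow cytometry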). Conditions: S. cerevisiae MEP2-GFP strain, 3 h, at 10 µM, stronger effect = higher value, 100% means same as DMSO wells. Background: In flow cytometry, cells or beads pass a laser one at a time.
Test [3] in a line: TOR pathway RTG branch CIT2 reporter changes – S. cerevisiae, GFP fusion, multiplex flow cytometry, primary screen (AID 1870;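 active = percent response above a set limit, the screen-wide mean plus 3 SD, cut at about 130% in these data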;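 also: barcoded CIT2-GFP strain pooled with four other GFP strains with rapamycin as positive control; median GFP fluorescence per well over plate mean of DMSO wells so 100% = DMSO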). Conditions: S. cerevisiae CIT2-GFP expression, 3 h, at 10 µM, stronger effect = higher value.
The nature of test [4]: TOR pathway LAP4-GFP level changes – S. cerevisiae, multiplex flow cytometry, primary screen (AID 1873). Conditions: S. cerevisiae LAP4-GFP expression, 3 h, at 10 µM, stronger effect = higher value.
The nature of test [5]: yeast AGP1-GFP level changes, GLN3 branch – cell-based, multiplex flow cytometry, S. cerevisiae, primary screen (AID 1887;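 active = GFP signal above the screen-wide mean plus 3 SD, that is over about 124.5% of the solvent control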;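 also: AGP1-GFP fusion strain of S. cerevisiae within a five-strain barcoded multiplex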). As to conditions: 3 h, at 10 µM, stronger effect = higher value.
Test [6] can be described thus: reduced mouse 2C T cell binding to pMHC/ICAM-1 vesicles – MLPCN validation set, flow cytometry, LFA-1/ICAM-1 modulator project, pilot screen (AID 2523;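 active = response below a set limit, under 55% cells CD8-positive and vesicle-bound, and CD8 cells' 90th-percentile brightness under 279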;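 as to vesicle binding response: mean PE anti-B7-1 fluorescence of CD8+ cells relative to row control; 100% = QL9-loaded vesicles with DMSO vehicle in the same plate row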). Conditions: 2C mouse CD8+ T cells, at 7 µM, stronger effect = lower value; double positive events: measured here: CD8+/vesicle+ event percentage.
For test [7], the target named is Integrin beta-1 (Homo sapiens) + Integrin alpha-4 (Homo sapiens) (UniProt P13612+P05556). The test is described as follows: alpha4beta1 integrin LIBS antibody binding reduction – U937 cells, HUTS-21 mAb, flow cytometry, validation set, VLA-4 allosteric modulator project, pilot screen (AID 2674;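 active = inhibition above 50%, about 3 SD of the validation set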;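 also: antibody binding induced by the VLA-4 ligand LDV present at three times its Kd; 0% = LDV ligand with antibody and no compound and 100% = antibody without LDV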). Conditions: HUTS-21 LIBS mAb binding, at 6.7 µM, stronger effect = higher value, binding induced by LDV ligand.

A short description of test [8]: calorie-restriction mimetic ROS inhibitors, yeast – validation compound set, pilot screen (AID 2706;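 active = superoxide response below 65% of plate, a cut near 3 SD across the whole screen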;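 also: yeast exposed to compound for one week at 30 degrees C before staining; 100% = mean of all compound wells on the same plate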). As to conditions: S. cerevisiae aging, superoxide DHE fluorescence; at 10 µM; stronger effect = lower value.
Test [9] addresses Beta-adrenergic receptor kinase 1 (Homo sapiens) (UniProt P25098). Put plainly: GRK2 binders displacing RNA aptamer, biochemical, validation, human GRK2, bead flow cytometry (AID 488806;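 active = aptamer binding inhibition above 30%, about 3 SD of noise from non-fluorescent compounds; inactive = inhibition at or below 30%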). As to conditions: bead-bound GRK2, FAM-aptamer displacement, at 10 µM, stronger effect = higher value.
Test [10] concerns the target Beta-2 adrenergic receptor (Homo sapiens) (UniProt P07550). Put plainly: agonist-induced loss of surface beta2AR – cell-based, FAP fluorogen, flow cytometry, validation set, pilot screen (AID 504459;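 active = percent response above 42, roughly 3 SD of non-fluorescent test compounds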;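 also: agonist-driven loss of surface beta2AR via internalization measured by FAP dye flow cytometry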). Conditions: Am2.2-beta2AR cells, at 10 µM, stronger effect = higher value.
The target in test [11] is AP-2 complex subunit beta (Homo sapiens) (UniProt P63010). The test is described as follows: beta-arrestin/AP2 interaction blockers – biochemical, validation set, GST-AP2 beads, flow cytometry, pilot screen (AID 504541;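 active = inhibition above 54%, about 3 SD of non-fluorescent compounds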;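 also: AP2 carries R879A mutation and is captured from E. coli lysate; bead-bound FITC arrestin peptide fluorescence measuring arrestin peptide binding to AP2; 0% = DMSO wells and 100% = excess unlabeled arrestin peptide control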). As to conditions: FITC arrestin peptide, at 10 µM, stronger effect = higher value, AP2 beta2 appendage fragment, R879A mutant.
Test [12] is described as follows: cytosolic pH regulators acting via V-ATPase – S. cerevisiae, pHLuorin, HTS validation (AID 504600; in the data active = response above about 15%;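 also: plate controls were DMSO for no effect and reference compound for full effect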). As to conditions: V-ATPase proton transport, at 10 µM, stronger effect = higher value.
In test [13] the test system is anti-desmoglein-3 scFv antibody binding to human DSG3. The test is described as follows: blockers of pathogenic pemphigus antibody–desmoglein-3 binding – biochemical, validation compound set, bead-based, flow cytometry, pilot screen (AID 588368;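 active = binding below the plate cutoff, the plate median minus 3 SD, with a reading above zero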;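 also: signal is the median channel fluorescence of bead-bound GFP antibody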). As to conditions: Protein G beads, DSG3-Fc, scFv-GFP binding, at 10 µM, stronger effect = lower value.
Test [14] is described as follows: Nile Red efflux blockade in pump-expressing yeast – validation compound set, multiplex, phenotypic, pilot screen (AID 588506;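 active = efflux inhibition above 0.42, the validation set average plus 4 SD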;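 also: Nile Red retained in cells so higher fluorescence means more efflux inhibition; 0 = negative control wells and 1 = enniatin B 25 µM full block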). Conditions: S. cerevisiae pump-expressing triplex, Nile Red efflux flow cytometry; at 10 µM; stronger effect = higher value; the pumps come from Candida albicans.
For test [15], the target named is ATP-binding cassette sub-family B member 6 (Homo sapiens) (UniProt Q9NP58). Put plainly: blockers of ABCB6-driven porphyrin uptake – K562-ABCB6 cells, flow cytometry, validation set, pilot screen (AID 588550;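 active = inhibition above the screen-wide mean plus 3 SD, about 51%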;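 also: 0% = DMSO wells and 100% = benzethonium chloride 70 µM positive control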). Conditions: K562-ABCB6 porphyrin accumulation, 1 h, at 10 µM, stronger effect = higher value.
Test [16] can be described thus: AML differentiation inducers, ER-HoxA9 marrow cells – cell-based, GFP/MAC1 double positive, flow cytometry, validation set, primary screen (AID 588685;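 active = differentiation response of at least 50%, scaled between solvent and reference control, from cells with both markers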;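 also: compound exposure lasts four days before antibody staining and flow analysis; 0% = DMSO wells and 100% = 5 µM fulvestrant positive control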). Conditions: stronger effect = higher value, normalized: vehicle 0, fulvestrant 100.

ATP-binding cassette sub-family B member 6 (Homo sapiens), sequence (Q9NP58 whole entry, looked up): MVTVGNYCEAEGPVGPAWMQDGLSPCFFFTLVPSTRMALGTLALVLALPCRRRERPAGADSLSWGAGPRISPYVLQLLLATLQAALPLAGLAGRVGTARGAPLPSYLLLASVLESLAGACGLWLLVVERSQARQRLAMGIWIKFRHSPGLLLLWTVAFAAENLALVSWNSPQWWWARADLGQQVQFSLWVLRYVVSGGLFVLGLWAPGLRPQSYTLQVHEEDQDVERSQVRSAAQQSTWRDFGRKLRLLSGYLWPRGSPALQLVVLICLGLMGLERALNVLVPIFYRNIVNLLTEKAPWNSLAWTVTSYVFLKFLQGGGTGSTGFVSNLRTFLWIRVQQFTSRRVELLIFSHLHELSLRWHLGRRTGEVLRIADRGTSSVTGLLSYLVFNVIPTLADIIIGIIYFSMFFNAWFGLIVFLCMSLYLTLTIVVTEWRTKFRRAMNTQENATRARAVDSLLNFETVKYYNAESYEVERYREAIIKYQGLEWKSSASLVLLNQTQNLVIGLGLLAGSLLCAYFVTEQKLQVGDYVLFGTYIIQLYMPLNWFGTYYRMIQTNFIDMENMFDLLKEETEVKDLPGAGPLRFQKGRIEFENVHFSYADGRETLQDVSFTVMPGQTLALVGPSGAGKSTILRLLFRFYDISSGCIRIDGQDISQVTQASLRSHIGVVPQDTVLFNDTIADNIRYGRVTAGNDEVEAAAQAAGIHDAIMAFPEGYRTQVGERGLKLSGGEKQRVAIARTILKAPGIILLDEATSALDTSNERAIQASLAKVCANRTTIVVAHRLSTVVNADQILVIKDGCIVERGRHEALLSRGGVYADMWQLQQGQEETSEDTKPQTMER
Beta-adrenergic receptor kinase 1 (Homo sapiens), sequence (P25098 whole entry, looked up): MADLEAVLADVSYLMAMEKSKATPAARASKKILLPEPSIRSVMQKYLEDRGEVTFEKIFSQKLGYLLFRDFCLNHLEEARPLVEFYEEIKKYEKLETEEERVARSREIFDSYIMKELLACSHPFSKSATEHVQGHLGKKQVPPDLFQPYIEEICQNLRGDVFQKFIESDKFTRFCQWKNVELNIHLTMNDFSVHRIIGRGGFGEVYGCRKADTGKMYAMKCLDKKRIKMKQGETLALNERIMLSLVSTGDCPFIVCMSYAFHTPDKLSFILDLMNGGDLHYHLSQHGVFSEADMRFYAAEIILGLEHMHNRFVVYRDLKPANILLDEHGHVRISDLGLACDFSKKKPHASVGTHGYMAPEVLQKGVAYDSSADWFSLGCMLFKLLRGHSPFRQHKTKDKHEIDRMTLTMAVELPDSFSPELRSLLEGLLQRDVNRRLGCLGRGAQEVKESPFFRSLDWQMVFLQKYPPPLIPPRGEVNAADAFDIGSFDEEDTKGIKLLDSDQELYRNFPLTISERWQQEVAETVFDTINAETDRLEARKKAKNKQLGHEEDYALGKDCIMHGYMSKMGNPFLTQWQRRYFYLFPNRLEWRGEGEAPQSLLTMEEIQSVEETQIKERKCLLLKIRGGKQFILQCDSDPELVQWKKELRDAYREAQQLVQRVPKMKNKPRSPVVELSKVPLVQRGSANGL
Integrin beta-1 (Homo sapiens) + Integrin alpha-4 (Homo sapiens), sequence (P05556 whole entry, looked up): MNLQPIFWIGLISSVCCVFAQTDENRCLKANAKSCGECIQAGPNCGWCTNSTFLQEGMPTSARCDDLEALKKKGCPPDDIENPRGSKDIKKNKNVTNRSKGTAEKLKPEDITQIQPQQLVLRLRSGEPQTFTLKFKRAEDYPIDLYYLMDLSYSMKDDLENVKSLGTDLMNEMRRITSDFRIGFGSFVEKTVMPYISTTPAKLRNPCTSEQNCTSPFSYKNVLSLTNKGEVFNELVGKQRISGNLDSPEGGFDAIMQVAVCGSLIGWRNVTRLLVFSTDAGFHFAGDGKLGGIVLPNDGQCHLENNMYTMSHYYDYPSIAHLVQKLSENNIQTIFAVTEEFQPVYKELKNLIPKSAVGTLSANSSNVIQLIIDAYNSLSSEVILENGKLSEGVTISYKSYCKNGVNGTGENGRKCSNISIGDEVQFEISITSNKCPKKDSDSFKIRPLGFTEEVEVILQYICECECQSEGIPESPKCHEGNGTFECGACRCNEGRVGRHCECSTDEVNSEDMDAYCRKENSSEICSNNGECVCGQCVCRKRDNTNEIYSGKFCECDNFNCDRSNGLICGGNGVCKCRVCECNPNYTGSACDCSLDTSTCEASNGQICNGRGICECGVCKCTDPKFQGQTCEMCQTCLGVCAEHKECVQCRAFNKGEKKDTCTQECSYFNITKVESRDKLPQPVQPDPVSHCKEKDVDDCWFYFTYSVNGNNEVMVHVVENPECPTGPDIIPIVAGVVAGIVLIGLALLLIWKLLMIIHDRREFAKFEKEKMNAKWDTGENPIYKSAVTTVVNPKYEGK
Integrin beta-1 (Homo sapiens) + Integrin alpha-4 (Homo sapiens), sequence (P13612 whole entry, looked up): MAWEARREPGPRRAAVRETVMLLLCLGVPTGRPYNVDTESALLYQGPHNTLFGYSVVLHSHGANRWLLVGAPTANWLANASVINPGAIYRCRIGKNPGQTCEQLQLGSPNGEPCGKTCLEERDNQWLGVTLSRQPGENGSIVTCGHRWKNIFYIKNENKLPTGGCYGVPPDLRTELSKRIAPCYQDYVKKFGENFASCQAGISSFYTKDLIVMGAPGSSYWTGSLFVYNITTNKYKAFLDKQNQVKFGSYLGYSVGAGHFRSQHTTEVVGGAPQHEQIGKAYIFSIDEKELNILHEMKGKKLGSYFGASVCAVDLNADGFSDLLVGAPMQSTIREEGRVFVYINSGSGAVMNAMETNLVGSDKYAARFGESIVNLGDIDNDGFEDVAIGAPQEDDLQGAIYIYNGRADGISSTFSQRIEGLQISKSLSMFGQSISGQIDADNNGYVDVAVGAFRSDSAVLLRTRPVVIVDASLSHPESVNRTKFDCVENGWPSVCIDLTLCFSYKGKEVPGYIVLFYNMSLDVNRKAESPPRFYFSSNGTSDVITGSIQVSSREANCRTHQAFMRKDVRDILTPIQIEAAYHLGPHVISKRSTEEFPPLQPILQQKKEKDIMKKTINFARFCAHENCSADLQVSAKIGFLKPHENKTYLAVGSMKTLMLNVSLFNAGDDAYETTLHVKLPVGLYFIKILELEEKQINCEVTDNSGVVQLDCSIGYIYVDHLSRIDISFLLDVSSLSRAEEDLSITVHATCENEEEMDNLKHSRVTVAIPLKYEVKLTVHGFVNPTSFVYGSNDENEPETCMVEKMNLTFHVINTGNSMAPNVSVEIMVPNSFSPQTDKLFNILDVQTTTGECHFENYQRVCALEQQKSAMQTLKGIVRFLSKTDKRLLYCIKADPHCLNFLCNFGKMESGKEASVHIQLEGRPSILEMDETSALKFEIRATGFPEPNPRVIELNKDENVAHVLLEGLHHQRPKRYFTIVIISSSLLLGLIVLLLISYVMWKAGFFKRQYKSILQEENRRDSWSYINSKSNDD
AP-2 complex subunit beta (Homo sapiens), sequence (P63010 whole entry, looked up, the tested form may be a part, one chain of several): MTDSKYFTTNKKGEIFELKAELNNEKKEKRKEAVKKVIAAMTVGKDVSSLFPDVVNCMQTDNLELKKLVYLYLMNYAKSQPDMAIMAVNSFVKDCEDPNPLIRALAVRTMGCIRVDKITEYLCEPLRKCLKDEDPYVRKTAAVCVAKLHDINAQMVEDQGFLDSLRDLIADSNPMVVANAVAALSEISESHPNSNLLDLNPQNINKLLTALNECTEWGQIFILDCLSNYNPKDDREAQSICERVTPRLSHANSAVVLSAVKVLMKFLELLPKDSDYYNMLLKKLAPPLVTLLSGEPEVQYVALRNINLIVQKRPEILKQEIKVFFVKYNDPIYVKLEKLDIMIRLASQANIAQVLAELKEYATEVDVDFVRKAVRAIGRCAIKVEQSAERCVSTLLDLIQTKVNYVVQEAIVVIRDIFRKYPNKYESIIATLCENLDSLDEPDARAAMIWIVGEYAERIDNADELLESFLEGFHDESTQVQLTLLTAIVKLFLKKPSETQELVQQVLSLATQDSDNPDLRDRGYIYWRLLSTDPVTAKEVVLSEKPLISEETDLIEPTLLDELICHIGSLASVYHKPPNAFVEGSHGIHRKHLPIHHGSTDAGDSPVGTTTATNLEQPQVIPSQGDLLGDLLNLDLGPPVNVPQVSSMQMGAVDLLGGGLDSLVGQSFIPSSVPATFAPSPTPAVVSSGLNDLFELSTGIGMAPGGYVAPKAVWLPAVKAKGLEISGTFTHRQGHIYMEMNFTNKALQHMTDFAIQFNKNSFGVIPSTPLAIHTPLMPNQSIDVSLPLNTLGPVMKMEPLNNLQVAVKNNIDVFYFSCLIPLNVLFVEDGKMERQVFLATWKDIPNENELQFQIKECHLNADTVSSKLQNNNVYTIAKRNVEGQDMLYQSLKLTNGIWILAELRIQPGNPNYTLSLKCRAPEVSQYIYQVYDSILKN
Beta-2 adrenergic receptor (Homo sapiens), sequence (P07550 whole entry, looked up): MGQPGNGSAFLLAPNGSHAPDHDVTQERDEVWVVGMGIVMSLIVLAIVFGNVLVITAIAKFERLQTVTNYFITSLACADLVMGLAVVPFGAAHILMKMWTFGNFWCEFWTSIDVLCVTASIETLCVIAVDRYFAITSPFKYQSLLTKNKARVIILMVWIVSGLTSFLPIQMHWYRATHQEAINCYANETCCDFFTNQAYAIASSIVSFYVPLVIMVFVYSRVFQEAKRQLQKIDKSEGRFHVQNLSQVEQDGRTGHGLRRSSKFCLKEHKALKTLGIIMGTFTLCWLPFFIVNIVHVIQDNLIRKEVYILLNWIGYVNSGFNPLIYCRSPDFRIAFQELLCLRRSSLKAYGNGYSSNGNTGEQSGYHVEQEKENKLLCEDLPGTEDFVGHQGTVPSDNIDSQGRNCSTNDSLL

Broadly, the inhibition is the relative decrease from the control value, in per cent. As for `CC(=O)OC[C@H]1O[C@@H](Sc2cccc3cccnc23)[C@H](OC(C)=O)[C@@H](OC(C)=O)[C@H]1OC(C)=O`, in test [1], the percent of DMSO control GFP was 98.9% (inactive). In addition, the results for the GFP response vs DMSO in test [2] and in test [4] were 99.6% (inactive) and 117% (inactive), respectively. In addition, the percent response of DMSO control in test [3] is 99% (inactive). The GFP response, % of DMSO in test [5] was 94.6% (inactive). Further, the double positive events in test [6] worked out at 62.5%. Further, in [6], the vesicle binding response was 187% (inactive). Besides, the inhibition in test [7] was -5.38% (inactive); in [11], -0.13% (inactive); in test [15], -2% (inactive). Also, the superoxide response (% of plate) in [8] is 105% (inactive). Besides, the aptamer binding inhibition in test [9] was 4% (inactive). Moreover, the response in test [10] is -27.5% (inactive); in test [12], 0.07% (inactive). Also, the binding (% of control) in [13] is 104% (inactive). In addition, in [14], the efflux inhibition (fraction of control) is 0.04 (inactive). The differentiation response in [16] is -5.97% (inactive).
On to `COc1ccc2c(=O)c(-c3cnn(-c4ccccc4)c3)c(C)oc2c1`, for which, in test [1], the percent of DMSO control GFP is 102% (inactive). Further, the GFP response vs DMSO in test [2] was 101% (inactive); in test [4] it was 115% (inactive). Besides, the percent response of DMSO control in test [3] was 99.6% (inactive). Moreover, the GFP response, % of DMSO in [5] is 109% (inactive). In [6], this molecule yielded a double positive events of 58.6%. The vesicle binding response in test [6] was 153% (inactive). Besides, the inhibition in test [7] is -2.82% (inactive); in [11], 7% (inactive); in [15], -336% (inactive). Moreover, in [8], the superoxide response (% of plate) was 91.1% (inactive). Further, in [9], the aptamer binding inhibition is 4% (inactive). Also, the results for the response in [10] and in [12] were -30.2% (inactive) and 1.88% (inactive), respectively. Also, in test [13], the binding (% of control) is 103% (inactive). Also, the efflux inhibition (fraction of control) in [14] was -0.13 (inactive). Moreover, the differentiation response in test [16] is -0.06% (inactive).
Consider `Cc1ccc(/C=N/NC(=O)C2(C)CC2(Br)Br)cc1` (stereo not given), for which the percent of DMSO control GFP in test [1] was 101% (inactive). Moreover, the GFP response vs DMSO in test [2] was 98.7% (inactive); in [4], 130% (inactive). Further, the percent response of DMSO control in test [3] is 98.6% (inactive). Besides, the GFP response, % of DMSO in test [5] was 105% (inactive). This molecule also displayed a double positive events in [6] of 60.8%. Further, the vesicle binding response in test [6] was 184% (inactive). Also, the results for the inhibition in [7], in [11] and in [15] were -7.79% (inactive), 4.52% (inactive) and -2% (inactive), respectively. Also, the superoxide response (% of plate) in test [8] was 84.5% (inactive). In test [9], the aptamer binding inhibition is -4% (inactive). Besides, the response was -4.63% (inactive) in [10] and 1.48% (inactive) in test [12]. In [13], the binding (% of control) was 104% (inactive). Also, the efflux inhibition (fraction of control) in test [14] is -0.22 (inactive). In addition, the differentiation response in [16] was -11.9% (inactive).
Turning to `CCN(CC)CCOC(=O)C(c1ccccc1)c1ccccc1`, the percent of DMSO control GFP in test [1] was 102% (inactive). The values for the GFP response vs DMSO in test [2] and in [4] were 108% (inactive) and 90.1% (inactive), respectively. Also, the percent response of DMSO control in [3] was 91.9% (inactive). Further, the GFP response, % of DMSO in test [5] is 95.6% (inactive). The double positive events in test [6] turned out to be 59.4%. In addition, the vesicle binding response in test [6] was 91.8% (inactive). In addition, the inhibition in [7] was -4.6% (inactive); in test [11], 59.1% (active); in test [15], 6% (inactive). In addition, in test [8], the superoxide response (% of plate) is 105% (inactive). Also, the aptamer binding inhibition in test [9] was 3% (inactive). The response in test [10] is 2.02% (inactive); in test [12], -3.97% (inactive). Also, the binding (% of control) in test [13] is 99% (inactive). Besides, the efflux inhibition (fraction of control) in test [14] is 0.3 (inactive). Besides, in [16], the differentiation response was 37.4% (inactive).
Take `CN1C(=O)NC(c2ccc(O)cc2)C2=C1CN(c1cccc3ccccc13)C2=O` (stereo not given): the percent of DMSO control GFP in [1] is 102% (inactive). Besides, the GFP response vs DMSO is 107% (inactive) in test [2] and 94% (inactive) in [4]. Moreover, the percent response of DMSO control in test [3] was 106% (inactive). Moreover, the GFP response, % of DMSO in test [5] is 100% (inactive). In test [6], the double positive events came to 64%. Moreover, in [6], the vesicle binding response is 229% (inactive). For the same molecule, the inhibition in test [7] was -1.49% (inactive); in test [11], 3.73% (inactive); in test [15], -6% (inactive). For the same molecule, the superoxide response (% of plate) in [8] is 94.5% (inactive). For the same molecule, the aptamer binding inhibition in test [9] is 0% (inactive). Further, the results for the response in [10] and in [12] were -19.6% (inactive) and -0.13% (inactive), respectively. In test [13], the binding (% of control) was 99.8% (inactive). Besides, in test [14], the efflux inhibition (fraction of control) was -0.23 (inactive). For the same molecule, the differentiation response in test [16] is 7.09% (inactive).
